Source: the supplement of paper PMC10412459
Structures can show the parent of a compound that is named as a salt.

Test system: K562 SF3B1 K700E vs K562 SF3B1 WT
Experiment: surviving fraction ratio K562 SF3B1 K700E / K562 SF3B1 WT (each relative to DMSO); higher = less selective killing of SF3B1 K700E cells
Settings: 5 days
Method in brief: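 In 384-well plates holding 250 cells per well, isogenic K562 cells bearing an engineered mutant allele and matched wild-type cells received compounds from an in-house 80-compound library 24 h after seeding. Doses were 0.5, 1, 5, 10, 50, 100, 500 and 1,000 nM, with 5 d of continuous culture. Surviving fractions were taken from CellTiter-Glo readings and normalised to DMSO. The value reported is the mutant-over-wild-type ratio of these fractions.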

| SMILES | surviving fraction ratio K562 SF3B1 K700E / K562 SF3B1 WT (0.5nM) | surviving fraction ratio K562 SF3B1 K700E / K562 SF3B1 WT (1nM) | surviving fraction ratio K562 SF3B1 K700E / K562 SF3B1 WT (5nM) | surviving fraction ratio K562 SF3B1 K700E / K562 SF3B1 WT (10nM) | surviving fraction ratio K562 SF3B1 K700E / K562 SF3B1 WT (50nM) | surviving fraction ratio K562 SF3B1 K700E / K562 SF3B1 WT (100nM) | surviving fraction ratio K562 SF3B1 K700E / K562 SF3B1 WT (500nM) | surviving fraction ratio K562 SF3B1 K700E / K562 SF3B1 WT (1000nM) |
| --- | --- | --- | --- | --- | --- | --- | --- | --- |
| Cc1nc(Nc2n[nH]c3c2CN(C(=O)N[C@H](CN(C)C)c2ccccc2)C3(C)C)c2sccc2n1 | 0.912 | 0.858 | 1.09 | 1.34 | 1.76 | 1.69 | 1.98 | 1.69 |
| CC(=O)NCC(=O)N1[C@@H]2CC[C@H]1c1ccc(Nc3ncc(C(F)(F)F)c(NC4CCC4)n3)cc12 | 0.948 | 1.01 | 0.872 | 0.883 | 0.549 | 1.05 | 1.18 | 1.64 |
| COc1cc2ncnc(Nc3ccc(F)c(Cl)c3)c2cc1NC(=O)/C=C/CN1CCCCC1 | 0.911 | 0.948 | 0.89 | 0.805 | 0.886 | 0.945 | 0.756 | 0.642 |
| CC(=O)c1c(C)c2cnc(Nc3ccc(N4CCNCC4)cn3)nc2n(C2CCCC2)c1=O | 0.861 | 0.89 | 0.743 | 0.796 | 0.826 | 0.882 | 0.849 | 0.864 |
| C#Cc1cccc(Nc2ncnc3cc(OCCOC)c(OCCOC)cc23)c1 [erlotinib] | 0.882 | 0.743 | 0.852 | 0.843 | 0.692 | 0.788 | 0.811 | 0.712 |
| Cc1ccc(-c2cc(C(F)(F)F)nn2-c2ccc(S(N)(=O)=O)cc2)cc1 [celecoxib] | 0.751 | 0.819 | 0.804 | 0.813 | 0.673 | 0.736 | 0.79 | 0.698 |
| Nc1nc(=S)c2[nH]cnc2[nH]1 [6-thioguanine] | 0.927 | 0.836 | 0.914 | 0.819 | 0.78 | 0.792 | 0.828 | 0.777 |
| CN(C)C/C=C/C(=O)Nc1cc2c(Nc3ccc(F)c(Cl)c3)ncnc2cc1O[C@H]1CCOC1 | 0.936 | 1.06 | 0.796 | 0.769 | 0.795 | 0.679 | 0.666 | 0.915 |
| COc1ccc(C2=N[C@@H](c3ccc(Cl)cc3)[C@@H](c3ccc(Cl)cc3)N2C(=O)N2CCNC(=O)C2)c(OC(C)C)c1 [Nutlin3] | 1 | 0.984 | 0.843 | 0.873 | 0.861 | 0.781 | 0.767 | 0.894 |
| Nc1ccn([C@@H]2O[C@H](CO)[C@@H](O)C2(F)F)c(=O)n1 [gemcitabine.HCl] | 0.839 | 0.772 | 0.465 | 0.491 | 0.901 | 1.16 | 1.1 | 1.16 |
| CN(C)CC[C@H](CSc1ccccc1)Nc1ccc(S(=O)(=O)NC(=O)c2ccc(N3CCN(Cc4ccccc4-c4ccc(Cl)cc4)CC3)cc2)cc1[N+](=O)[O-] | 0.745 | 0.762 | 0.761 | 0.841 | 0.902 | 0.819 | 0.908 | 0.796 |
| COCC[n+]1c2c(n(Cc3cnccn3)c1C)C(=O)c1ccccc1C2=O | 0.819 | 0.805 | 1.33 | 1.8 | 1.14 | 0.899 | 0.84 | 0.809 |
| CNC(=O)c1cc(Oc2ccc(NC(=O)Nc3ccc(Cl)c(C(F)(F)F)c3)cc2)ccn1 [sorafenib] | 0.8 | 0.973 | 0.87 | 0.956 | 0.915 | 1 | 0.887 | 0.973 |
| Cn1cc(C2=Nc3cc(NC(=O)C(N)C4CCCCC4)cc4c3C2=CNNC4=O)cn1 (stereo not given) | 0.884 | 0.979 | 0.826 | 0.834 | 0.992 | 0.621 | 0.815 | 1.88 |
| Cc1nc(Nc2ncc(C(=O)Nc3c(C)cccc3Cl)s2)cc(N2CCN(CCO)CC2)n1 [dasatinib] | 1.18 | 2.2 | 1.86 | 1.39 | 1.23 | 1.42 | 1.72 | 1.65 |
